aSyn UTR act = Activators working through SNCA 5'UTR binding (MLPCN); 300,000 tested, 7.1% active; AID 1814; alpha-synuclein 5'UTR reporter, activators screen; activity score, % (tested at 7.5 µM), hits read low; in the data active means activity score below about -60%
Starred values were filed as active, the others as inactive. These entries were drawn from the full list.

SMILES	aSyn UTR act
Nc1nnc(-c2ccc(Cl)cc2Cl)s1	-108*
Cc1ccc2nc(N(CCN3CCOCC3)C(=O)CCS(=O)(=O)c3ccccc3)sc2c1	-93*
O=C(Nc1nccs1)c1sc2cc(Cl)ccc2c1Cl	-115*
CCn1c(SCc2nc3ccccc3s2)nnc1-c1ccccc1	-117*
COc1ccc(C(=O)NCCc2c[nH]c3ccccc23)cc1	-184*
CN=c1scc(-c2ccc(OC)cc2)n1/N=C(\C)c1cccnc1	-156*
CC(C)C[C@H]1CN=C(Nc2ccccc2)N1CCCC1CCCCC1	-69*
Cc1ccccc1-c1noc(-c2ccc(O)cc2)n1	-226*
CC1(C)CC(=O)c2ccc(OCc3ccc([N+](=O)[O-])cc3)cc2O1	-151*
O=C1CC(/C=C/c2ccncc2)=Nc2ccccc2N1	-65*
O=C(Nc1ccc(Br)cc1)C1Cc2ccccc2O/C1=N\O (stereo not given)	-158*
Cc1ccc(OCC(=O)Nc2nnn(C)n2)c(C)c1	-87*
C#CCOCCOCCOCCNc1nc(N2CCN(C(=O)CCCCCCCCCCNC(=O)[C@H](CCCCN)n3cc(CCCC(=O)O)nn3)CC2)nc(N2CCN(C(=O)CCCCCCCCCCNC(=O)[C@H](CCCCN)n3cc(CCCC(=O)O)nn3)CC2)n1	-112*
CC1CCN(C(=O)COC(=O)c2ccc3c(c2)OCO3)CC1	-118*
Cc1cc2ncn(/N=C/c3ccc([N+](=O)[O-])o3)c2cc1C	-122*
CCOC(=O)C1CCN(C(=O)/C=C/c2ccc3c(c2)OCO3)CC1	-74*
O=C(c1ccc(Cl)c([N+](=O)[O-])c1)N(c1ccccn1)c1ccccn1	-98*
O=C(Nc1ccc2nsnc2c1)NC1CCCCC1	-197*
NC(=O)COc1c(-c2ccc(Br)o2)oc2ccccc2c1=O	-62*
O=S(=O)(c1ccc(Cl)cc1)N1CCC(c2nc3ccccc3[nH]2)CC1	76
CCOC(=O)c1sc(=NC(=O)/C=C/c2ccccc2)n(C)c1C	-111*
Cc1ccc(C(=O)Nc2ccc3c(c2)ncn3C)cc1	-115*
CC1CC(=O)c2c(cc3c(-c4c(O)cc(O)c5c(O)c6c(cc45)OC(C)CC6=O)c(O)cc(O)c3c2O)O1 (stereo not given)	70
C/C(CC(C)(C)C1CCCCC1)=N\NC(N)=S	-76*
CCCCOC(=O)Nc1ccc(N2CCOCC2)cc1	-163*
SMILES	aSyn UTR act
c1ccc(Nc2nnc(-c3cccc4ccccc34)o2)cc1	-93*
CCN(CC)Cc1c(NC(=O)c2ccccc2)sc(C)c1C	-87*
CN1C2CCC1/C(=C\c1ccc(F)cc1)C(=O)/C2=C/c1ccc(F)cc1	-134*
COCCNC(=O)COc1ccc(Br)cc1Cl	-68*
O=C(/C=C/Nc1ccccc1C(F)(F)F)c1ccco1	-321*
Cc1nnsc1C(=O)N/N=C/c1ccc2ccccc2c1O	120
O=c1c(-c2nc3ccccc3s2)cccn1Cc1ccccc1	-87*
O=C(N/N=C/c1ccccc1Cl)c1cccc(F)c1	-138*
COc1cccc(C(=O)c2cc3cc(Cl)ccc3[nH]2)c1	-147*
Cc1occc1C(=O)NNC(=O)c1ccccc1F	-82*
Cc1ccc(C(=O)Nc2ccc3c(c2)nc2n3CCSC2)cc1	-67*
Cc1ccc(NC(=O)C(=O)NCCCN2CCCC2=O)cc1	-71*
CCCc1cc(C(=O)Nc2nnc(C)s2)cs1	-115*
Clc1cccc(Cl)c1CSc1cc2c(nn1)-c1ccccc1CC2	-83*
CCN(CC)c1nc(C)nc2c1cnn2CCc1ccccc1	-185*
S=C(Nc1ccc2nsnc2c1)NC1CCCCC1	-163*
C(=C\n1nnc2ccccc21)/c1ccc[nH]1	-72*
Nc1ccc(-n2nc3ccccc3n2)cc1	58
COc1ccc(C(=O)Nc2cc(OC)nc(OC)n2)cc1	-125*
O=C(CSc1ccccn1)Nc1nc2ccccc2s1	-63*
CCOC(=O)c1cnn(-c2cc(Oc3ccccc3C)ncn2)c1N	-88*
O=C(Nc1ccc(N2CCOCC2)c(Cl)c1)c1ccc(F)cc1	-140*
Cc1cc(C)c2c(N)c3ccccc3nc2n1	-623*
COc1ccc(/C=N/Nc2nccnc2Cl)c(OC)c1	-111*
COc1ccccc1CN=C1Nc2ccccc2CS1	-149*
SMILES	aSyn UTR act
O=C(N/N=C\c1ccc(F)cc1)c1ccc(F)cc1	-132*
Cc1ccsc1/C=N/N1CCN(c2ccccn2)CC1	-94*
Cc1ccccc1-c1nnc(SCC(=O)N2CCCC2)o1	-135*
Cc1ccc2c(c1)c(C)c(C)n2CC(O)Cn1nnc2ccccc21 (stereo not given)	-70*
N#Cc1cc2c(nc1SCC(=O)N1CCOCC1)CCCCC2	-65*
CSc1ccccc1C(=O)Nc1ccc2c(c1)OCCO2	-65*
CSc1cccc(CN(C)C(=O)C2CCC(=O)N(CCCN3CCCC3=O)C2)c1 (stereo not given)	-73*
O=C(Nc1ccc2[nH]c(=S)sc2c1)c1ccccc1	-138*
CC(=O)N(C)C1=C(N2CCOCC2)C(=O)c2ccccc2C1=O	76
Cc1cc(Cl)ccc1OCC(=O)Nc1ccncc1	-81*
O=C(CSc1nc2ccccc2s1)c1ccc(O)cc1O	-66*
COc1ccc(Cn2c(-c3ccc(Br)cc3)c[n+]3ccccc23)cc1	-143*
O=C(Nc1ccc2nc(-c3cccs3)[nH]c2c1)c1cccs1	-223*
O=c1[nH]c(-c2cccnc2)nc2sc(-c3ccccc3)cc12	-119*
CC(=O)c1ccc(N2CCN(c3ncccn3)CC2)cc1	-125*
O=C1c2cccc3c(N4CCCCC4)ccc(c23)C(=O)N1c1cccc(O)c1	-78*
CCOc1ccc(-c2cn(-c3ccc(OC)cc3)c(SC)n2)cc1	-147*
O=S1(=O)N=C(Nc2ccc(N3CCOCC3)c(Cl)c2)c2ccccc21	-193*
C/C(=N\NC(=O)c1nn(C)c(C)c1Br)c1ccc(NC(=O)c2ccc(C)s2)cc1	-149*
CC1CCN(C(=O)c2ccc(-c3ccccc3Cl)o2)CC1	-104*
COC(=O)CSc1nc2ccc(C)cc2cc1C#N	-72*
CCCS(=O)(=O)N1CCC(C(=O)NC2CCC(C)CC2)CC1 (stereo not given)	-64*
CC(=O)Nc1cccc(-c2cn3ccccc3n2)c1	-78*
COc1ccc(CC(=O)Nc2ccc(C(C)=O)cc2)cc1	-86*
CCOC(=O)C1(Cc2cccc(Cl)c2)CCCN(C(=O)CN2C(=O)CSC2=O)C1 (stereo not given)	-75*
SMILES	aSyn UTR act
Cc1ccc(NC(=O)c2ccc(Br)o2)cc1S(=O)(=O)N(C)C	-125*
Cc1cc(C)n(-c2ccc(C(=O)OCc3ccccc3)cc2)n1	-68*
CCOC(=O)c1sc(NC(=O)CCc2ccccc2)nc1C	-146*
CCCCNC(=O)Nc1nc2ccccc2s1	-81*
Cc1[nH]c2ccccc2c1C(=O)C(=O)Nc1ccc2c(c1)OCO2	-91*
Cc1ccc(C(=O)CNc2ccc(Br)cc2)cc1	-71*
Cc1cccc(NC(=O)/C=C/c2ccc([N+](=O)[O-])s2)c1	-224*
Brc1ccccc1OCCOc1cccc2cccnc12	-72*
Cc1cc(NC(=O)CSc2nc3ccccc3c(=O)n2C2CCCC2)no1	86
Cc1cc(C)c2nc(N3CCN(C(=O)c4ccco4)CC3)sc2c1	-115*
COCCNC(=O)C(=O)Nc1ccc(Br)cc1	-103*
